Experimental data as given in PubChem BioAssay (NCI).
This is part of a sample that, as a whole, favours compounds with a hit. Of some 83,000 tested, about 20% had one in any assay.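 Method: cells in 96-well plates; compound added at one concentration; 48 h incubation; percent growth measured; values under 10 scored active.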 Activity calls are given as the source filed them.

Assays:
Assay in all cases: NCI-60 one-dose screen, 48 h (100 = growth as untreated, 0 = no growth, -100 = all killed)
Conditions in all cases: 10 µM unless noted
DU-145 prostate = system: DU-145 prostate
K-562 leukemia = system: K-562 leukemia
MALME-3M melanoma = system: MALME-3M melanoma
MDA-MB-231 breast = system: MDA-MB-231 breast
SF-268 CNS = system: SF-268 CNS
SF-295 CNS = system: SF-295 CNS
SF-539 CNS = system: SF-539 CNS
UACC-257 melanoma = system: UACC-257 melanoma
HCT-15 colon = system: HCT-15 colon
HT29 colon = system: HT29 colon
SNB-75 CNS = system: SNB-75 CNS
SNB-19 CNS = system: SNB-19 CNS
U251 CNS = system: U251 CNS
PC-3 prostate = system: PC-3 prostate
SK-MEL-5 melanoma = system: SK-MEL-5 melanoma
UACC-62 melanoma = system: UACC-62 melanoma
LOX IMVI melanoma = system: LOX IMVI melanoma
SK-MEL-28 melanoma = system: SK-MEL-28 melanoma

Measured: growth

COc1ccc2c(c1)c(CC(=O)[Se]CC(=O)O)c(C)n2C(=O)c1ccc(Cl)cc1
inactive: DU-145 prostate 85% | K-562 leukemia 95.8% | MALME-3M melanoma 112% | MDA-MB-231 breast 54.1% | SF-268 CNS 64.1% | SF-295 CNS 11.1% | SF-539 CNS 66.8% | UACC-257 melanoma 110% | HCT-15 colon 93% | HT29 colon 75.5% | SNB-75 CNS 101% | SNB-19 CNS 40.7% | U251 CNS 62% | PC-3 prostate 93.8% | SK-MEL-5 melanoma 56.7% | UACC-62 melanoma 63.6% | LOX IMVI melanoma 72.1% | SK-MEL-28 melanoma 90.3%

CN1CCN(Cc2ccc(NC(=O)c3cncc(C#Cc4cnc5ccc(OCC(C)(C)O)nn45)c3)cc2C(F)(F)F)CC1
active: DU-145 prostate -36.8% | K-562 leukemia 8.57% | MALME-3M melanoma -67.6% | MDA-MB-231 breast -11.1% | SF-268 CNS -50.4% | SF-295 CNS -2.58% | SF-539 CNS -83.1% | UACC-257 melanoma -16.8% | HCT-15 colon -39.2% | HT29 colon -22.7% | SNB-75 CNS -46.1% | SNB-19 CNS -8.47% | U251 CNS -59.3% | PC-3 prostate 2.2% | SK-MEL-5 melanoma -91.8% | UACC-62 melanoma -41.1% | LOX IMVI melanoma -91% | SK-MEL-28 melanoma -38.9%

COc1cc2oc(-c3cccc(NC(=O)c4cc(N)ccc4Cl)c3)cc(=O)c2c(OC)c1OC
inactive: DU-145 prostate 99.7% | K-562 leukemia 83.7% | MALME-3M melanoma 100% | MDA-MB-231 breast 87.8% | SF-268 CNS 98.2% | SF-295 CNS 91.4% | SF-539 CNS 94.8% | UACC-257 melanoma 127% | HCT-15 colon 85.7% | HT29 colon 110% | SNB-75 CNS 101% | SNB-19 CNS 100% | U251 CNS 101% | PC-3 prostate 97.9% | SK-MEL-5 melanoma 75.3% | UACC-62 melanoma 94.4% | LOX IMVI melanoma 87.1% | SK-MEL-28 melanoma 108%

CS(=O)(=O)Nc1cc(-c2ccc3ncc(C#N)c(NCc4ccccc4F)c3c2)cnc1Cl
inactive: DU-145 prostate 19% | K-562 leukemia 13.2% | HT29 colon 11% | SNB-75 CNS 26.3% | SNB-19 CNS 12.8% | U251 CNS 11.5%
active: MALME-3M melanoma -35.6% | MDA-MB-231 breast 5.59% | SF-268 CNS 7.96% | SF-295 CNS -21.7% | SF-539 CNS -11.5% | UACC-257 melanoma 2.07% | HCT-15 colon 8.34% | PC-3 prostate 6.54% | SK-MEL-5 melanoma -93.6% | UACC-62 melanoma -20.7% | LOX IMVI melanoma -41.9% | SK-MEL-28 melanoma 5.71%

N=c1c2cc(-c3ccccc3)oc2ncn1/N=C/c1ccc(Cl)cc1
inactive: DU-145 prostate 38.8% | K-562 leukemia 78.7% | MALME-3M melanoma 38.5% | MDA-MB-231 breast 96.3% | SF-268 CNS 76.3% | SF-295 CNS 93.1% | SF-539 CNS 82.7% | UACC-257 melanoma 95.1% | HCT-15 colon 56.8% | HT29 colon 98.7% | SNB-75 CNS 88.7% | SNB-19 CNS 86.5% | U251 CNS 66.4% | PC-3 prostate 82.2% | SK-MEL-5 melanoma 91.2% | UACC-62 melanoma 90.6% | LOX IMVI melanoma 63.3% | SK-MEL-28 melanoma 82.9%

COc1cccc(O)c1/C=C(/C)c1ccc2c(OC)cccc2[o+]1
inactive: DU-145 prostate 111% | K-562 leukemia 95.6% | MALME-3M melanoma 96.8% | MDA-MB-231 breast 101% | SF-268 CNS 100% | SF-295 CNS 99.1% | SF-539 CNS 93.2% | UACC-257 melanoma 118% | HCT-15 colon 95.1% | HT29 colon 118% | SNB-75 CNS 97.1% | SNB-19 CNS 103% | U251 CNS 106% | PC-3 prostate 97.5% | SK-MEL-5 melanoma 105% | UACC-62 melanoma 93.7% | LOX IMVI melanoma 83.9% | SK-MEL-28 melanoma 101%

COc1cc(/C=N/NC(=O)c2cn(C3CC3)c3c(OC)c(N4CC5CCCNC5C4)c(F)cc3c2=O)ccc1O (stereo not drawn)
active: K-562 leukemia -25.5% | MDA-MB-231 breast -27.4% | SF-539 CNS -9.11% | HT29 colon -0.257% | U251 CNS -67% | LOX IMVI melanoma -83.5%
inactive: DU-145 prostate 46.5% | MALME-3M melanoma 89.2% | SF-268 CNS 82.1% | SF-295 CNS 100% | UACC-257 melanoma 104% | HCT-15 colon 32% | SNB-75 CNS 106% | SNB-19 CNS 26.2% | PC-3 prostate 45.1% | SK-MEL-5 melanoma 95.4% | UACC-62 melanoma 91.5% | SK-MEL-28 melanoma 94.4%

CC(=O)c1cc(C(=O)c2ccc(Br)cc2)n2cc(C)cc(C)c12
inactive: DU-145 prostate 94.8% | K-562 leukemia 93.1% | MALME-3M melanoma 111% | MDA-MB-231 breast 90% | SF-268 CNS 89.7% | SF-295 CNS 96% | SF-539 CNS 88.4% | UACC-257 melanoma 105% | HCT-15 colon 74.6% | HT29 colon 94.9% | SNB-75 CNS 89.8% | SNB-19 CNS 90.5% | U251 CNS 101% | PC-3 prostate 87.1% | SK-MEL-5 melanoma 66.3% | UACC-62 melanoma 82.6% | LOX IMVI melanoma 86.3% | SK-MEL-28 melanoma 92.4%

O=C(NNc1nc2cc(F)c(F)cc2n2c(CN3CC4CNCC4C3)ccc12)c1cnccn1 (stereo not drawn)
active: MALME-3M melanoma 7.02% | SF-295 CNS 5.87% | SF-539 CNS 8.64% | UACC-257 melanoma 7.77% | SK-MEL-5 melanoma 0.703% | UACC-62 melanoma -1.09% | LOX IMVI melanoma 2.25%
inactive: DU-145 prostate 22.1% | K-562 leukemia 14.1% | MDA-MB-231 breast 39.6% | SF-268 CNS 15.8% | HCT-15 colon 23% | HT29 colon 26.3% | SNB-75 CNS 60% | SNB-19 CNS 25.9% | U251 CNS 22.4% | PC-3 prostate 22% | SK-MEL-28 melanoma 27.4%

CC1(C)CC[C@]23CC[C@]4(C)[C@H](CC[C@@H]5[C@@]6(C)CCCN(CO)C(C)(C)[C@@H]6CC[C@]54C)[C@H]2[C@H]1OC3
active: K-562 leukemia 2.86% | HCT-15 colon 7.34% | LOX IMVI melanoma -80.9%
inactive: DU-145 prostate 50.7% | MALME-3M melanoma 101% | MDA-MB-231 breast 65.9% | SF-268 CNS 97.5% | SF-295 CNS 112% | SF-539 CNS 84.6% | UACC-257 melanoma 110% | HT29 colon 21% | SNB-75 CNS 112% | SNB-19 CNS 56.6% | U251 CNS 32.5% | PC-3 prostate 73.6% | SK-MEL-5 melanoma 100% | UACC-62 melanoma 101% | SK-MEL-28 melanoma 103%

C=CCn1c(SCC(=O)Nc2ccc(C(=O)/C=C/c3ccc(Cl)cc3)cc2)nnc1-c1c[nH]c2ccccc12
active: LOX IMVI melanoma 1.53%
inactive: DU-145 prostate 90.6% | K-562 leukemia 50.7% | MALME-3M melanoma 83% | MDA-MB-231 breast 81.5% | SF-268 CNS 64% | SF-295 CNS 46% | SF-539 CNS 75.8% | UACC-257 melanoma 99.6% | HCT-15 colon 62.9% | HT29 colon 88.7% | SNB-75 CNS 93.5% | SNB-19 CNS 76.1% | U251 CNS 76.3% | PC-3 prostate 58.4% | SK-MEL-5 melanoma 42.9% | UACC-62 melanoma 57.4% | SK-MEL-28 melanoma 90.2%

NC(N)=Nc1ccc(Oc2cccc(NC(N)=Nc3ccc(Cl)c(C(F)(F)F)c3)c2)cc1
active: PC-3 prostate 6.36% | LOX IMVI melanoma -26.5%
inactive: DU-145 prostate 75.2% | K-562 leukemia 31.7% | MALME-3M melanoma 61.8% | MDA-MB-231 breast 61.3% | SF-268 CNS 21.9% | SF-295 CNS 58.3% | SF-539 CNS 49.3% | UACC-257 melanoma 57% | HCT-15 colon 84.3% | HT29 colon 46.7% | SNB-75 CNS 65% | SNB-19 CNS 13.9% | U251 CNS 23% | SK-MEL-5 melanoma 42% | UACC-62 melanoma 47.8% | SK-MEL-28 melanoma 70%

NC(N)=Nc1ccc(Oc2cccc(NC(N)=Nc3ccc(Br)c(C(F)(F)F)c3)c2)cc1
inactive: DU-145 prostate 72.6% | K-562 leukemia 29.3% | MALME-3M melanoma 67.5% | MDA-MB-231 breast 61.4% | SF-268 CNS 18.8% | SF-295 CNS 40.5% | SF-539 CNS 39.8% | UACC-257 melanoma 54.8% | HCT-15 colon 83.1% | HT29 colon 40.1% | SNB-75 CNS 62.5% | SNB-19 CNS 10.2% | U251 CNS 21.4% | SK-MEL-5 melanoma 36.8% | UACC-62 melanoma 44.2% | SK-MEL-28 melanoma 64.1%
active: PC-3 prostate 4.3% | LOX IMVI melanoma -58.9%

CCOc1ccccc1NC1=C(Cl)C(=O)c2nc(C)ccc2C1=O
active: DU-145 prostate -85% | K-562 leukemia 1.26% | MALME-3M melanoma -71.4% | MDA-MB-231 breast -63.6% | SF-539 CNS -37.3% | UACC-257 melanoma -88.3% | HCT-15 colon -76.6% | PC-3 prostate 4.34% | SK-MEL-5 melanoma -97.8% | UACC-62 melanoma -29.1% | LOX IMVI melanoma -82.2%
inactive: SF-268 CNS 32.8% | SF-295 CNS 90.7% | HT29 colon 20% | SNB-75 CNS 101% | SNB-19 CNS 46.5% | U251 CNS 37.9% | SK-MEL-28 melanoma 14.6%

CCn1c(SCC(=O)Nc2cccc(C(=O)/C=C/c3ccc(Br)cc3)c2)nc2ccccc2c1=O
inactive: DU-145 prostate 104% | K-562 leukemia 77.3% | MALME-3M melanoma 95.3% | MDA-MB-231 breast 85.5% | SF-268 CNS 100% | SF-295 CNS 98.5% | SF-539 CNS 91.4% | UACC-257 melanoma 96.3% | HCT-15 colon 65% | HT29 colon 85.4% | SNB-75 CNS 73.8% | SNB-19 CNS 85.9% | U251 CNS 88.7% | PC-3 prostate 83.4% | SK-MEL-5 melanoma 91.7% | UACC-62 melanoma 73.9% | LOX IMVI melanoma 41.9% | SK-MEL-28 melanoma 98.2%

NC(N)=Nc1ccc(Oc2cccc(NC(N)=Nc3ccc(Br)cc3)c2)cn1
inactive: DU-145 prostate 80.4% | K-562 leukemia 52.4% | MALME-3M melanoma 69.8% | MDA-MB-231 breast 76.8% | SF-268 CNS 28.2% | SF-295 CNS 44.4% | SF-539 CNS 48.7% | UACC-257 melanoma 77.9% | HCT-15 colon 85.4% | HT29 colon 59.7% | SNB-75 CNS 68.6% | SNB-19 CNS 18.8% | U251 CNS 43.1% | PC-3 prostate 38.2% | SK-MEL-5 melanoma 35.6% | UACC-62 melanoma 63.2% | SK-MEL-28 melanoma 82.9%
active: LOX IMVI melanoma 0.0918%
